Results as given in PubChem BioAssay (NCI).
The panel holds about 79,000 compounds, 15% with a hit somewhere; the sample as a whole holds those more often. Active and inactive are the calls of the source. Rule as the data show it: active = growth inhibition above about 70%; inactive = the rest.

Legend:
[1] = NCI Yeast Anticancer Drug Screen. Data for the rad52 strain (AID 147);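 also: 0% = growth of vehicle-treated control cultures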; conditions: S. cerevisiae rad52 mutant growth inhibition, active compounds read high
Procedure, shortened: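 Vehicle-treated cultures served as the reference for growth inhibition of compound-exposed yeast bearing a DNA repair mutation.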

[2] = NCI Yeast Anticancer Drug Screen. Data for the wt1 strain (AID 149);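 also: 0% = growth of vehicle-treated wt1 cultures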; conditions: S. cerevisiae wt1 strain (SPY 50644) growth inhibition, active compounds read high
Procedure, shortened: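 Compounds are added to wt1 yeast cultures. Growth is then measured. Inhibition is expressed relative to vehicle-treated controls.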

[3] = NCI Yeast Anticancer Drug Screen. Data for the rad50EPP+ strain (AID 151);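 also: 0% = growth of vehicle-treated control cultures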; conditions: S. cerevisiae rad50 mutant strain, active compounds read high
Procedure, shortened: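 In this screen, rad50EPP+ yeast were exposed to compounds. Growth inhibition was scored against vehicle-treated controls.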

[4] = NCI Yeast Anticancer Drug Screen. Data for the mgt1 strain (AID 153); conditions: S. cerevisiae mgt1 mutant growth inhibition, active compounds read high
Procedure, shortened: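 mgt1 strain exposed; growth vs vehicle control recorded as inhibition.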

[5] = NCI Yeast Anticancer Drug Screen. Data for the rad50 strain (AID 155);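 also: 0% = growth of vehicle-only cultures of the same strain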; conditions: S. cerevisiae rad50 strain growth inhibition, active compounds read high
Procedure, shortened: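 Inhibition values express reduced yeast growth in compound-treated cultures relative to vehicle-treated controls.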

[6] = NCI Yeast Anticancer Drug Screen. Data for the sgs1 mgt1 strain (AID 161);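 also: 0% = growth of cultures given vehicle only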; conditions: S. cerevisiae sgs1 mgt1 strain, active compounds read high
Procedure, shortened: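 Inhibition of yeast growth, normalised to vehicle-treated controls, is reported for a strain bearing genetic alterations in DNA damage repair.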

[7] = NCI Yeast Anticancer Drug Screen. Data for the CLN2oe strain (AID 163);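 also: 0% = growth of vehicle-only control cultures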; conditions: S. cerevisiae CLN2oe strain, active compounds read high
Procedure, shortened: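 Inhibition relative to vehicle-treated yeast is reported. Cells: strain with genetic alteration in cell-cycle control, grown with compound.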

[8] = NCI Yeast Anticancer Drug Screen. Data for the cln2 rad14 strain (AID 165);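 also: 0% = growth equal to vehicle treated cultures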; conditions: S. cerevisiae cln2 rad14 strain, active compounds read high
Procedure, shortened: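 Each compound was tested on cln2 rad14 yeast. Inhibition of growth was calculated against vehicle-exposed controls.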

[9] = NCI Yeast Anticancer Drug Screen. Data for the bub3 strain (AID 167); conditions: S. cerevisiae bub3 mutant strain, active compounds read high
Procedure, shortened: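 Steps: expose the mutant yeast strain to compound; grow alongside vehicle-treated cultures; measure growth; express inhibition against the vehicle cultures.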

[10] = NCI Yeast Anticancer Drug Screen. Data for the wt2 strain (AID 169);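 also: 0% = growth of vehicle-treated yeast cultures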; conditions: S. cerevisiae wt2 strain growth inhibition, active compounds read high
Procedure, shortened: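 Inhibition of yeast growth was determined after compound treatment, normalised to controls receiving only vehicle.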

[11] = NCI Yeast Anticancer Drug Screen. Data for the mlh1 strain (AID 171);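 also: 0% = growth of vehicle-treated control cultures of the same strain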; conditions: S. cerevisiae mlh1 strain growth inhibition, active compounds read high
Procedure, shortened: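 Vehicle-normalised growth inhibition of a repair- or checkpoint-altered yeast strain following compound treatment.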

[12] = NCI Yeast Anticancer Drug Screen. Data for the sgs1 strain (AID 173);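 also: 0% = growth of vehicle-only control cultures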; conditions: S. cerevisiae sgs1 mutant, active compounds read high
Procedure, shortened: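 Screen format: yeast with repair or checkpoint alterations, compound exposure, growth read relative to vehicle.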

[13] = NCI Yeast Anticancer Drug Screen. Data for the mlh1 rad18 strain (AID 175); conditions: S. cerevisiae mlh1 rad18 strain growth inhibition, active compounds read high
Procedure, shortened: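 Vehicle-treated cultures served as the reference for growth inhibition in a yeast strain carrying DNA damage repair alterations exposed to each compound.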

[14] = NCI Yeast Anticancer Drug Screen. Data for the rad18 strain (AID 177); conditions: S. cerevisiae rad18 mutant growth inhibition, active compounds read high
Procedure, shortened: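 Test articles were incubated with altered yeast defective in DNA damage repair. Results are given as inhibition of growth versus vehicle.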

[15] = NCI Yeast Anticancer Drug Screen. Data for the mec2-1 strain (AID 157); conditions: S. cerevisiae mec2-1 strain, active compounds read high
Procedure, shortened: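 Vehicle-treated cultures served as reference for growth inhibition of compound-exposed mec2-1 yeast.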

[16] = NCI Yeast Anticancer Drug Screen. Data for the rad14 strain (AID 159);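 also: 0% = growth of vehicle-treated control cultures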; conditions: S. cerevisiae rad14 strain growth inhibition, active compounds read high
Procedure, shortened: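 A mutant yeast strain defective in DNA damage repair is treated with compound; inhibition of its growth is scored against untreated, vehicle-exposed cultures.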

[17] = at 5.0 µM (retest, dose inferred, filed as 0.5)
[18] = at 50.0 µM (retest, dose inferred, filed as 5.0)

Measured: growth inhibition

O=C1c2ccc3ccccc3c2CCC1N1CCCCC1 (stereo not drawn)
active: [1]; at 33.0 µM 81% | [1]; at 100.0 µM 98% | [2]; at 100.0 µM 97% | [3]; at 11.0 µM 77% | [3]; at 33.0 µM 85% | [3]; at 100.0 µM 98% | [4]; at 33.0 µM 76% | [4]; at 100.0 µM 98% | [5]; at 33.0 µM 73% | [5]; [18] 97% | [5]; at 50.0 µM 98.9% | [5]; at 100.0 µM 98% | [6]; [18] 98% | [6]; at 50.0 µM 99.2% | [7]; at 100.0 µM 98% | [8]; [18] 97% | [8]; at 50.0 µM 78.3% | [9]; at 33.0 µM 76% | [9]; [18] 99% | [9]; at 50.0 µM 99.3% | [9]; at 100.0 µM 97% | [10]; at 33.0 µM 79% | [10]; at 100.0 µM 97% | [11]; at 33.0 µM 81% | [11]; at 100.0 µM 98% | [12]; at 33.0 µM 92% | [12]; at 100.0 µM 98% | [13]; [18] 99% | [13]; at 50.0 µM 97% | [14]; at 100.0 µM 97%
inactive: [1]; at 1.2 µM 4% | [1]; at 3.7 µM 16% | [1]; at 11.0 µM 41% | [2]; at 1.2 µM 3% | [2]; at 3.7 µM 11% | [2]; at 11.0 µM 9% | [2]; at 33.0 µM 27% | [3]; at 1.2 µM 32% | [3]; at 3.7 µM 53% | [4]; at 1.2 µM 3% | [4]; at 3.7 µM 10% | [4]; at 11.0 µM 21% | [5]; at 1.2 µM 2% | [5]; at 3.7 µM 8% | [5]; [17] 9% | [5]; at 11.0 µM 16% | [6]; [17] 19% | [7]; at 1.2 µM 5% | [7]; at 3.7 µM 5% | [7]; at 11.0 µM 22% | [7]; at 33.0 µM 61% | [8]; [17] 7% | [9]; at 1.2 µM -7% | [9]; at 3.7 µM -6% | [9]; [17] 10% | [9]; at 11.0 µM 8% | [10]; at 1.2 µM 5% | [10]; at 3.7 µM 14% | [10]; at 11.0 µM 33% | [11]; at 1.2 µM -1% | [11]; at 3.7 µM 7% | [11]; at 11.0 µM 22% | [12]; at 1.2 µM 4% | [12]; at 3.7 µM 12% | [12]; at 11.0 µM 41% | [13]; [17] 31% | [14]; at 1.2 µM 6% | [14]; at 3.7 µM 13% | [14]; at 11.0 µM 26% | [14]; at 33.0 µM 65%

COC(COC(=O)N1CCN(C=O)CC1)C1=C(N2CC2)C(=O)C(C)=C(N2CC2)C1=O (stereo not drawn)
inactive: [1]; at 1.2 µM 4% | [1]; at 3.7 µM 18% | [1]; at 11.0 µM 30% | [1]; at 33.0 µM 66% | [2]; at 1.2 µM 10% | [2]; at 3.7 µM 12% | [2]; at 11.0 µM 22% | [2]; at 33.0 µM 39% | [2]; at 100.0 µM 47% | [3]; at 1.2 µM -44% | [3]; at 3.7 µM -38% | [3]; at 11.0 µM -35% | [3]; at 33.0 µM -8% | [3]; at 100.0 µM -5% | [5]; at 1.2 µM 17% | [5]; at 3.7 µM 35% | [5]; [17] 64% | [5]; at 11.0 µM 43% | [5]; at 33.0 µM 53% | [5]; [18] 22% | [5]; at 50.0 µM 35.3% | [15]; at 1.2 µM -6% | [15]; at 3.7 µM 1% | [15]; [17] 19% | [15]; at 11.0 µM 6% | [15]; at 33.0 µM 36% | [15]; [18] 35% | [15]; at 50.0 µM 32.9% | [15]; at 100.0 µM 67% | [16]; at 1.2 µM 4% | [16]; at 3.7 µM 1% | [16]; at 11.0 µM 6% | [16]; at 33.0 µM 39% | [6]; [17] -8% | [6]; [18] 26% | [6]; at 50.0 µM 40.4% | [7]; at 1.2 µM 12% | [7]; at 3.7 µM 23% | [7]; at 11.0 µM 25% | [7]; at 33.0 µM 29% | [7]; at 100.0 µM 53% | [8]; [17] -11% | [8]; [18] 27% | [8]; at 50.0 µM 34.5% | [9]; at 1.2 µM -18% | [9]; at 3.7 µM -3% | [9]; [17] -2% | [9]; at 11.0 µM -4% | [9]; at 33.0 µM 10% | [9]; [18] 1% | [9]; at 50.0 µM -10.2% | [9]; at 100.0 µM 18% | [10]; at 1.2 µM -27% | [10]; at 3.7 µM -33% | [10]; at 11.0 µM -25% | [10]; at 33.0 µM -17% | [10]; at 100.0 µM -2% | [11]; at 1.2 µM -7% | [11]; at 3.7 µM -32% | [11]; at 11.0 µM -9% | [11]; at 33.0 µM 17% | [11]; at 100.0 µM 38% | [12]; at 1.2 µM 20% | [12]; at 3.7 µM 14% | [12]; at 11.0 µM 24% | [12]; at 33.0 µM 40% | [12]; at 100.0 µM 64% | [13]; [17] 23% | [14]; at 1.2 µM 26% | [14]; at 3.7 µM 59%
active: [1]; at 100.0 µM 79% | [5]; at 100.0 µM 79% | [16]; at 100.0 µM 74% | [13]; [18] 74% | [13]; at 50.0 µM 79.4% | [14]; at 11.0 µM 79% | [14]; at 33.0 µM 89% | [14]; at 100.0 µM 93%
